What all share (settings): modulator concentration 10 µM
Test [1] concerns RAW-Dual (murine macrophage reporter line). The test can be described thus: NF-kB reporter (SEAP) activity fold change vs agonist alone; higher = enhanced NF-kB activity. The method, boiled down:
(§1)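 Compound reached 10 μM final in each well by pin transfer, onto RAW-Dual murine macrophage reporter cells seeded at 50 000 per well in 384-well plates. After 1 hour at 37 °C, the cells were stimulated overnight with a PRR agonist. SEAP in the supernatant was read with QUANTI-Blue at 620 nm absorbance for NF-κB, and Lucia luciferase was read with QUANTI-Luc luminescence for IRF. Each signal was turned into fold change against the mean agonist-only control on the same plate, and two replicate plates were averaged with propagated errors.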

Test [2] has the same test system. The test can be described thus: IRF reporter (Lucia luciferase) activity fold change vs agonist alone; higher = enhanced IRF activity. The method, boiled down:
as §1

Test [3] has the same test system. Nature of the test: viability score (confluency relative to resting cells, overnight) (fraction); higher = more viable, active = viable (0.7 or more). The method, boiled down: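 Overnight exposure to 10 μM final compound was carried out on RAW-Dual macrophages in 384-well plates. IncuCyte software generated two confluency masks over all wells imaged with IncuCyte. The viability score gives confluency in relation to resting cells. A compound met the cutoff if each mask exceeded 70% of resting cells.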

The mark [4] stands for this setting: agonist: CpG ODN 1826 0.5 ug/mL.

± gives the standard deviation.

As for `CCN(CC)CCOC(=O)c1ccc(N)cc1.Cl`, the NF-kB reporter in test [1] (setting [4]) stood at 1.29 ± 0.2; in test [1] (agonist: LPS 0.1 ug/mL), 1.08 ± 0.26; in test [1] (agonist: MPLA […]), 1.89 ± 0.82. The IRF reporter in test [2] (agonist: 3'3'-cGAMP 10 ug/mL) is 0.923 ± 0.039; in test [2] (agonist: LPS 0.1 ug/mL), 1.22 ± 0.43; in test [2] (agonist: MPLA […]), 1.16 ± 0.13. In test [3], the viability score was 0.996 (active).
In the case of `COC(=O)C1C(O)CCC2CN3CCc4c([nH]c5ccccc45)C3CC21.Cl` (stereo unspecified), the results for the NF-kB reporter in test [1] (setting [4]), in test [1] (agonist: LPS 0.1 ug/mL) and in test [1] (agonist: MPLA […]) were 1.19 ± 0.28, 0.917 ± 0.076 and 0.906 ± 0.058, respectively. Also, the IRF reporter in test [2] (agonist: 3'3'-cGAMP 10 ug/mL) stood at 0.92 ± 0.1; in test [2] (agonist: LPS 0.1 ug/mL), 1.15 ± 0.25; in test [2] (agonist: MPLA […]), 1.23 ± 0.15. Also, the viability score in test [3] was 0.995 (active).
Regarding `CC(C)c1c(C(=O)Nc2ccccc2)c(-c2ccccc2)c(-c2ccc(F)cc2)n1CC[C@@H](O)C[C@@H](O)CC(=O)O` [Prestw-1232], the NF-kB reporter in test [1] (setting [4]) is 1.63 ± 0.21; in test [1] (agonist: LPS 0.1 ug/mL), 1.05 ± 0.11; in test [1] (agonist: MPLA […]), 1.16 ± 0.033. Also, the IRF reporter in test [2] (agonist: 3'3'-cGAMP 10 ug/mL) was 0.893 ± 0.036; in test [2] (agonist: LPS 0.1 ug/mL), 0.928 ± 0.068; in test [2] (agonist: MPLA […]) it was 1.13 ± 0.12. In addition, in test [3], the viability score is 0.995 (active).
Turning to `CCOC(=O)c1c(C)nn(C2CCCCC2)c1N`, the NF-kB reporter in test [1] (setting [4]) was 1.1 ± 0.1; in test [1] (agonist: LPS 0.1 ug/mL), 1.02 ± 0.049; in test [1] (agonist: MPLA […]), 1.09 ± 0.099. The values for the IRF reporter in test [2] (agonist: 3'3'-cGAMP 10 ug/mL), in test [2] (agonist: LPS 0.1 ug/mL) and in test [2] (agonist: MPLA […]) were 0.954 ± 0.044, 1.2 ± 0.075 and 1.37 ± 0.12, respectively. For the same compound, the viability score in test [3] is 1.02 (active).
With `C/C(O)=C(\C#N)C(=O)Nc1ccc(C(F)(F)F)cc1`, the NF-kB reporter was determined as 0.861 ± 0.037 in test [1] (setting [4]), 1.04 ± 0.084 in test [1] (agonist: LPS 0.1 ug/mL) and 1.01 ± 0.074 in test [1] (agonist: MPLA […]). In addition, the IRF reporter in test [2] (agonist: 3'3'-cGAMP 10 ug/mL) is 0.855 ± 0.044; in test [2] (agonist: LPS 0.1 ug/mL), 1.24 ± 0.26; in test [2] (agonist: MPLA […]), 1.4 ± 0.58. Besides, the viability score in test [3] was 1 (active).
In the case of `Cc1cn[nH]c1`, the NF-kB reporter in test [1] (setting [4]) was found to be 0.122 ± 0.015; in test [1] (agonist: LPS 0.1 ug/mL) it was 0.0449 ± 0.0036; in test [1] (agonist: MPLA […]), 0.154 ± 0.0086. Moreover, the IRF reporter in test [2] (agonist: 3'3'-cGAMP 10 ug/mL) stood at 0.685 ± 0.032; in test [2] (agonist: LPS 0.1 ug/mL), 1.81 ± 0.19; in test [2] (agonist: MPLA […]), 2.85 ± 0.43. In addition, the viability score in test [3] was 0.702 (active).
On to `C[C@@H]1CCN(C(=O)CC#N)C[C@@H]1N(C)c1ncnc2[nH]ccc12`, for which the NF-kB reporter in test [1] (setting [4]) was 1.14 ± 0.15; in test [1] (agonist: LPS 0.1 ug/mL) it was 0.694 ± 0.24; in test [1] (agonist: MPLA […]), 0.824 ± 0.064. The IRF reporter was found to be 0.337 ± 0.022 in test [2] (agonist: 3'3'-cGAMP 10 ug/mL), 0.473 ± 0.098 in test [2] (agonist: LPS 0.1 ug/mL) and 0.654 ± 0.082 in test [2] (agonist: MPLA […]). Moreover, the viability score in test [3] is 0.992 (active).
As to `CC1(C)Cc2c(sc3nc(SCC(N)=O)n(CCc4ccccc4)c(=O)c23)CO1`, the values for the NF-kB reporter in test [1] (setting [4]), in test [1] (agonist: LPS 0.1 ug/mL) and in test [1] (agonist: MPLA […]) were 0.815 ± 0.07, 0.814 ± 0.054 and 0.927 ± 0.1, respectively. Further, the figures for the IRF reporter in test [2] (agonist: 3'3'-cGAMP 10 ug/mL), in test [2] (agonist: LPS 0.1 ug/mL) and in test [2] (agonist: MPLA […]) were 1.02 ± 0.054, 1.24 ± 0.084 and 1.3 ± 0.11, respectively. Besides, in test [3], the viability score is 1.01 (active).
Regarding `COC(C)(CNC(=O)CSc1ccc(F)cc1)c1cccc(Cl)c1` (stereo unspecified), the NF-kB reporter in test [1] (setting [4]) stood at 1.11 ± 0.4; in test [1] (agonist: LPS 0.1 ug/mL), 1.07 ± 0.11; in test [1] (agonist: MPLA […]), 1.01 ± 0.074. Also, the IRF reporter in test [2] (agonist: 3'3'-cGAMP 10 ug/mL) amounted to 0.973 ± 0.082; in test [2] (agonist: LPS 0.1 ug/mL), 0.992 ± 0.13; in test [2] (agonist: MPLA […]), 1.12 ± 0.32. In test [3], the viability score was 0.987 (active).
As to `CN(C)CC(c1ccc(O)cc1)C1(O)CCCCC1` (stereo unspecified), the NF-kB reporter in test [1] (setting [4]) is 0.971 ± 0.16; in test [1] (agonist: LPS 0.1 ug/mL) it was 1.07 ± 0.26; in test [1] (agonist: MPLA […]), 0.893 ± 0.054. Besides, the figures for the IRF reporter in test [2] (agonist: 3'3'-cGAMP 10 ug/mL), in test [2] (agonist: LPS 0.1 ug/mL) and in test [2] (agonist: MPLA […]) were 0.897 ± 0.045, 1.44 ± 0.32 and 1.17 ± 0.092, respectively. Moreover, in test [3], the viability score was 0.992 (active).
Consider `CCOC(=O)C1=C(C)NC(C)=C(C(=O)OCC)C1c1ccc(O)cc1`, for which the results for the NF-kB reporter in test [1] (setting [4]), in test [1] (agonist: LPS 0.1 ug/mL) and in test [1] (agonist: MPLA […]) were 1.41 ± 0.23, 0.895 ± 0.083 and 1.35 ± 0.13, respectively. The IRF reporter was 1.01 ± 0.03 in test [2] (agonist: 3'3'-cGAMP 10 ug/mL), 0.971 ± 0.16 in test [2] (agonist: LPS 0.1 ug/mL) and 0.966 ± 0.099 in test [2] (agonist: MPLA […]). In addition, in test [3], the viability score is 0.991 (active).
Regarding `COc1cccc(-c2ccc(NC(=O)C3=C(C(=O)O)CCC3)c(F)c2)c1`, the values for the NF-kB reporter in test [1] (setting [4]), in test [1] (agonist: LPS 0.1 ug/mL) and in test [1] (agonist: MPLA […]) were 0.954 ± 0.25, 0.806 ± 0.088 and 1.01 ± 0.088, respectively. The IRF reporter in test [2] (agonist: 3'3'-cGAMP 10 ug/mL) turned out to be 2.42 ± 0.23; in test [2] (agonist: LPS 0.1 ug/mL), 2.04 ± 0.35; in test [2] (agonist: MPLA […]), 1.38 ± 0.24. Also, the viability score in test [3] is 0.91 (active).
Turning to `O=C1CN(/N=C/c2ccc([N+](=O)[O-])o2)C(=O)N1`, the values for the NF-kB reporter in test [1] (setting [4]), in test [1] (agonist: LPS 0.1 ug/mL) and in test [1] (agonist: MPLA […]) were 1.13 ± 0.27, 1.14 ± 0.087 and 0.87 ± 0.068, respectively. Further, the results for the IRF reporter in test [2] (agonist: 3'3'-cGAMP 10 ug/mL), in test [2] (agonist: LPS 0.1 ug/mL) and in test [2] (agonist: MPLA […]) were 0.821 ± 0.029, 1.21 ± 0.16 and 1.14 ± 0.17, respectively. The viability score in test [3] was 0.994 (active).

Values taken from the supplement of paper PMC10646978.
